Inconclusive results are not listed. Calls of active or inactive are those of the source. How the source made its calls: active means hit-call score of the fitted dose curve at least 0.9, where 1 is the maximum; inconclusive means response in the unintended direction; inactive means score below 0.9.
These compounds were tested against mouse Estrogen Receptor alpha (Era), Esr1 (gene 13982) (UniProt P19785) (assay: NVS_NR_mERa: NovaScreen (NVS) Nuclear Receptor Binding Assay for mouse Estrogen Receptor alpha (Era) (AID 2283378)).
Sequence of mouse Estrogen Receptor alpha (Era), Esr1 (gene 13982) (P19785 whole entry, looked up): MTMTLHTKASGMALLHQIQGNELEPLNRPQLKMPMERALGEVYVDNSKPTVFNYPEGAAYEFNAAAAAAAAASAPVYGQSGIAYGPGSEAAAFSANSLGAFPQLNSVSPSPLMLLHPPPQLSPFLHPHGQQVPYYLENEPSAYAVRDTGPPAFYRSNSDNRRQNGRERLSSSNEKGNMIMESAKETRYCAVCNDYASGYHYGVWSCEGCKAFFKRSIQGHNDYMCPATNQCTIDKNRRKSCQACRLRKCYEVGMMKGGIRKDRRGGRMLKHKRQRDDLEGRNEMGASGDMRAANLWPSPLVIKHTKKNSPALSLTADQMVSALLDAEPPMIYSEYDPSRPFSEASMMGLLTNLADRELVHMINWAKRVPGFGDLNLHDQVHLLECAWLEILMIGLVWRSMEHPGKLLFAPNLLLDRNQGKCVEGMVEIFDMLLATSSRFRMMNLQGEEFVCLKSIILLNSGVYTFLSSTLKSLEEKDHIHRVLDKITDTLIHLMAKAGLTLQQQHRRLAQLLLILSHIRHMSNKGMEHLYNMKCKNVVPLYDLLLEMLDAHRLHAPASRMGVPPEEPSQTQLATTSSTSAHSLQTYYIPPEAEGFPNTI
Experimental: NVS_NR_mERa is a biochemical, single-readout assay that uses extracted gene-proteins in a cell-free assay. Measurements were taken 18 hours after chemical dosing in a 96-well plate.NVS_NR_mERa is one of one assay component(s) measured or calculated from the NVS_NR_mERa assay. It is designed to make measurements of radioligand binding, a form of binding reporter, as detected with scintillation counting signals by Filter-based radiodetection technology.Data from the assay component NVS_NR_mERa was analyzed into 1 assay endpoint. This assay endpoint, NVS_NR_mERa, was analyzed in the positive analysis fitting direction relative to DMSO as the negative control and baseline of activity. Using a type of binding reporter, loss-of-signal activity can be used to understand changes in the binding as they relate to the gene Esr1. Furthermore, this assay endpoint can be referred to as a primary readout, because the performed assay has only produced 1 assay endpoint. To generalize the intended target to other relatable targets, this assay endpoint is annotated to the nuclear receptor intended target family, where the subfamily is steroidal.
Binding assays used specific radioligands (tritiated, iodinated) with non-radioactive competitive displacement ligands in agonist or antagonist protocols (as indicated) and various reference compounds and inhibitors to titrate specific binding to receptors and transporters. Most enzyme assays (CYPs, kinases, phosphatases, proteases, HDACs) used recombinant protein and specific substrates (fluorescence mostly, some colorimetric and radioactive) and inhibitors, followed by a biochemical separation of substrate and product. All assays for the biochemical HTS were initially run in duplicate at a single concentration (10 uM for CYP450 assays and 25 uM for all others). […] Each assay was run with positive and negative controls, and concurrent controls on every plate. The follow-up (secondary) screen tested active chemical-pairs in concentration series, as well as a few additional assays not tested in the primary screen, some selected negative inactives, and several cases re-run in the concentration series for confirmatory purposes.

SMILES | AC50 | outcome
O=C1c2ccccc2C(=O)C1C(=O)C(c1ccccc1)c1ccc(Cl)cc1 (stereo unspecified) | 1.12 µM (active) | –
C=CC(=O)[O][Sn]([CH2]CCC)([CH2]CCC)[CH2]CCC | – | inactive
O=S1OC[C@@H]2[C@H](CO1)[C@]1(Cl)C(Cl)=C(Cl)[C@@]2(Cl)C1(Cl)Cl (stereo partly specified) | – | inactive
CCC[CH2][Sn]([Cl])([Cl])[CH2]CCC | – | inactive
O=C(NC(=O)c1c(F)cccc1F)Nc1cc(Cl)c(Oc2ncc(C(F)(F)F)cc2Cl)c(Cl)c1 | – | inactive
O=c1[nH]c2ccccc2n1C1CCN(CCCC(c2ccc(F)cc2)c2ccc(F)cc2)CC1 | – | inactive
O=C(CCl)Nc1ccccc1 | – | inactive
CC(C)(C)c1cc([N+](=O)[O-])cc(C(C)(C)C)c1O | – | inactive
CC(C)N(C(=O)CCl)c1ccccc1 | 6.48 µM (active) | –
O=C(Cl)OCCOCCOC(=O)Cl | 6.49 µM (active) | –
O=S1(=O)OC(c2cc(Br)c(O)c(Br)c2)(c2cc(Br)c(O)c(Br)c2)c2ccccc21 | – | inactive
OCC(c1ccc(Cl)cc1)c1ccc(Cl)cc1 | – | inactive
O=S(=O)(Oc1ccc(Cl)cc1)c1ccc(Cl)cc1 | – | inactive
COC(=O)c1cc(Oc2ccc(Cl)cc2Cl)ccc1[N+](=O)[O-] | – | inactive
CCOCn1c(-c2ccc(Cl)cc2)c(C#N)c(Br)c1C(F)(F)F | – | inactive
CC(C)(C1CCC(O)CC1)C1CCC(O)CC1 (stereo unspecified) | – | inactive
Nc1ccc(Br)cc1 | – | inactive
Oc1c(Br)cc(Br)cc1Br | – | inactive
CC(=Cc1ccccc1)[N+](=O)[O-] | – | inactive
O=[N+]([O-])c1ccc(Nc2ccccc2)cc1 | – | inactive
CC(O)(CS(=O)(=O)c1ccc(F)cc1)C(=O)Nc1ccc(C#N)c(C(F)(F)F)c1 (stereo unspecified) | 0.026 µM (active) | –
